This is an account of results in the supplement of paper PMC4206467.

For this assay, the system named is Perkinsus marinus PRA240. Kind of assay: ATP content (proliferation) relative to DMSO control; higher = more parasite growth (less inhibition). Particulars: 20 µM; 4 days. The protocol:
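Perkinsus marinus PRA240 trophozoites (2-5x10^6 cells/ml, 100 µl, 96-well) were exposed once to MMV Malaria Box compounds at 20 µM (0.1% DMSO) in triplicate. ATP content (ATPlite bioluminescence) was read at day 4 post-exposure and normalised to DMSO + cells control wells (100% activity). Compounds were identified by joining plate and well to the Malaria Box list.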
In turn, `CCn1nc(-c2ccc(C(=O)OC)cc2)nc2c(=O)n(C)c(=O)nc1-2` gave an ATP content of 1.37%.

Regarding `CN(C)CCNc1cc(-c2ccccc2)nc2ccccc12`, the ATP content was determined as 106%.

As for `N#Cc1nc(Cc2cccc3ccccc23)oc1N1CCN(C(c2ccccc2)c2ccccc2)CC1`, the ATP content stood at 132%.

Compound `CCOC(=O)C1=C(C)N=c2sc(=Cc3cc(Cl)ccc3O)c(=O)n2C1c1ccc(OC)cc1` (configuration not stated) yielded an ATP content of 61.6%.

Compound `COc1ccc(C(=O)Nc2ccc3nc(N4CCCCC4)cc(C)c3c2)cc1OC` came in with an ATP content of 101%.

As for `CN1c2ccccc2N(C)C1c1ccc2c(c1)OCO2`, the ATP content is 87.3%.

`CC(C)c1ccc(CNCC(O)c2ccccc2)cc1` (configuration not stated) showed an ATP content of 117%.

As for `Cc1cc(=O)oc2c1ccc1oc(C(=O)c3ccccc3)c(C)c12`, the ATP content amounted to 154%.

In turn, `CCOc1ccc(-c2nc(NC(=O)c3cccc(S(C)(=O)=O)c3)sc2C)cc1` showed an ATP content of 79.8%.

In the case of `COCCN(C(=O)Cc1cccs1)C(C(=O)NCc1ccc(OC)cc1)c1ccc(C(C)C)cc1` (configuration not stated), the ATP content was found to be 37.2%.

With `COc1cc(C(=O)Nc2nc3c(cc4c5c(cccc53)CC4)s2)cc(OC)c1OC`, the ATP content was 89.8%.

In turn, `CCOc1ccc2c(c1)CN(Cc1ccc(Cl)cc1)CO2` gave an ATP content of 155%.

As for `CCOc1ccc(CN2CCN(CC(O)COc3ccc(OCC(O)CN4CCN(Cc5ccc(OCC)cc5)CC4)cc3)CC2)cc1` (configuration not stated), the ATP content was 137%.

Consider `COc1cccc(-c2nn(C)c3sc(C(=O)NCCN4CCN(c5ccccc5F)CC4)cc23)c1`, for which the ATP content is 89.7%.

In the case of `Brc1ccc(Nc2nc3ccccc3nc2Nc2ccc(Br)cc2)cc1`, the ATP content was 18.3%.

In the case of `CCOc1ccc2nc(C)cc(Nc3ccc(Br)cc3)c2c1`, the ATP content amounted to 3.75%.

In turn, `COc1cccc(Nc2nc(NCCO)c3ccccc3n2)c1` showed an ATP content of 77.5%.
